Assay results: paper PMC4552634, “A New Set of Chemical Starting Points with Plasmodium falciparum Transmission-Blocking Potential for Antimalarial Drug Discovery” (PLoS ONE, 2015)
Like-named read-outs stand apart in the source and are kept apart here. About 3,200 (25%) of roughly 13,000 compounds showed an effect of 50% or more. The list shows a part of the results.

Test system: P. falciparum stage V gametocytes
Set-up: BacTiter-Glo ATP luminescence viability of purified stage V gametocytes in 384-well plates, per cent inhibition versus DMSO
Conditions: 48 h, 5 µM, inhibitor

O=c1cc(-c2ccc3ccccc3c2)[nH]c2ccccc12 [TCMDC-138937]
% Inhibition: 4.967%

CCCCC(=O)Nc1ccc(Nc2nc(C)cc(N3CCCC3)n2)cc1 [TCMDC-124717]
% Inhibition: 46.79%

CCCC(=O)NC(c1ccc(C(C)C)cc1)c1ccc2cccnc2c1O (centres unmarked) [TCMDC-123884]
% Inhibition: 62.61%

COc1ccc2cc(-c3nc(-c4c(Cl)cccc4Cl)[nH]c3-c3ccnc(NCCCN4CCN(C)CC4)c3)ccc2c1 [TCMDC-141250]
% Inhibition: 55.44%

CC(C)CC(=O)Nc1cc(=O)[nH]c2nc(-c3ccccc3)nn12 [TCMDC-125475]
% Inhibition: 3.79%

CCCN1CCN(CCCNc2c3ccccc3nc3ccccc23)CC1 [TCMDC-137478]
% Inhibition: 97.73%

CCOC(=O)c1cc(=O)c2ccc(OCC#N)cc2o1 [TCMDC-131302]
% Inhibition: 40.87%

O=S(=O)(Nc1cccc(CCN2CCC(N3CCCCC3)CC2)c1)c1ccc(Cl)cc1 [TCMDC-134065]
% Inhibition: 22.65%

COc1ccc(OC)c(NC(=O)c2c(-c3c(F)cccc3Cl)noc2C)c1 [TCMDC-123664]
% Inhibition: 2.719%

CN1CCN(CC(=O)Nc2cccc(-c3cccc(-c4nc5ccccc5[nH]4)c3)c2)CC1 [TCMDC-136972]
% Inhibition: 82.82%

NCCC(=O)Nc1ccc(-c2cnc3[nH]cc(-c4ccc(C(=O)O)cc4)c3c2)cn1 [TCMDC-136494]
% Inhibition: 31.68%

c1ccc(Oc2ccc(Nc3ccnc4cc(-c5ccc(CN6CCCCC6)o5)ccc34)cc2)nc1 [TCMDC-138422]
% Inhibition: -0.3034%

NS(=O)(=O)Cc1cccc(-c2ccnc3ccc(-c4cccc(S(N)(=O)=O)c4)cc23)c1 [TCMDC-134159]
% Inhibition: 58.63%

COc1ccc(NC(=O)[C@H](CC(C)C)Nc2ccnc(NCCc3ccc(F)cc3)n2)cc1 [TCMDC-134826]
% Inhibition: 23.86%

CCN(CCCN1CCCCC1)c1cc(C)nc(Nc2ccc(C(F)(F)F)cc2)n1 [TCMDC-132435]
% Inhibition: 28.95%

O=[N+]([O-])c1ccc(C=NNc2nc(Nc3ccccc3)nc(Nc3ccccc3)n2)o1 [TCMDC-125802]
% Inhibition: 108.2%

Cn1nccc1C(=O)NCCNCc1ccc(-c2cccc(-c3nc4ccccc4[nH]3)c2)cc1.O=C(O)C(F)(F)F [TCMDC-132562]
% Inhibition: -0.1444%

O=C(Nc1ccc(OC(F)(F)F)cc1)NC1CCN(c2ccnc3ccccc23)C1 (stereo not drawn) [TCMDC-133583]
% Inhibition: -30.46%

CC1CCC(NCc2c(O)ccc3ccccc23)CC1 (stereo not drawn) [TCMDC-137602]
% Inhibition: -21.28%

Cc1ccc(C(=O)Nc2ccc(Nc3ccnc4cc(-c5ccncc5)ccc34)cc2O)cc1 [TCMDC-138294]
% Inhibition: -17.41%

CC(=O)c1sc(NC(=O)Nc2ccc(C)cc2C)nc1C [TCMDC-124895]
% Inhibition: -9.928%

COc1ccc(CNCc2ccccc2)cc1-c1ccc(S(=O)(=O)NCCN2CCCC2)s1 [TCMDC-132257]
% Inhibition: 102.1%

Cc1c(Cl)ccc2sc(N3CCN(C(=O)c4ccc([N+](=O)[O-])o4)CC3)nc12 [TCMDC-125453]
% Inhibition: 88.71%

CCCCCC(=O)N1CCOC(CCN2CCC(c3ccccc3)CC2)(c2ccc(Cl)c(Cl)c2)C1 (centres unmarked) [TCMDC-135328]
% Inhibition: -33.56%

Cc1cc(CNC(c2ccccc2)C2CCC2)cc(C)c1O (stereo not drawn) [TCMDC-134518]
% Inhibition: -25.25%

COc1ccc2ncc(F)c(CCN3CC(O)C(CNCc4nc5c(cc4Cl)OCC(=O)N5)C3)c2n1 (centres unmarked) [TCMDC-136076]
% Inhibition (% Inhibition): 36.95%

CCOc1ccc(C2CCN(CCN3CCC(NC(=O)c4ccc(-c5ccc(C(F)(F)F)cc5)cc4)CC3)CC2)c(OCC2CC2)c1 [TCMDC-138832]
% Inhibition: -29.12%

COc1cccc2cc(C(=O)N[C@@H](CC(C)C)C(=O)N[C@H](/C=N/N(C)C(=O)OC(C)(C)C)CC(=O)OC(C)(C)C)oc12 [TCMDC-136092]
% Inhibition: 4.382%

CN1CCN(c2cccc(-c3nnc(-c4ccc(OCC(=O)NCc5ccc(C(F)(F)F)cc5)c([N+](=O)[O-])c4)o3)c2)CC1 [TCMDC-134942]
% Inhibition: 2.294%

Fc1cccc(Nc2nc(NCCc3ccc(Cl)cc3)nc(Nc3cccc(F)c3)n2)c1 [TCMDC-135141]
% Inhibition: 40.3%

CCCCOC(=O)C1=C(C)NC2=C(C(=O)CC(c3ccc(OC)c(OC)c3)C2)C1c1ccc(O)cc1 (centres unmarked) [TCMDC-125635]
% Inhibition: 28.36%

Cc1noc(-c2cccs2)c1C(=O)NC(C)c1cccc2ccccc12 (stereo not drawn) [TCMDC-124788]
% Inhibition: -15.69%

CN(C)CCOc1ccc(NC(=O)NC(C)(C)c2nc(-c3ccc(Cl)c(O)c3)c(-c3ccncc3)[nH]2)cc1 [TCMDC-140744]
% Inhibition: -34.41%

O=C(Nc1ccc(Cl)cc1)c1cc(Cl)ccc1NC(=O)C1(c2ccc(Cl)cc2)CCCC1 [TCMDC-136643]
% Inhibition: -21.36%

COc1ccc(-c2cnc3[nH]cc(-c4ccc(C(=O)O)c(C)c4)c3c2)cn1 [TCMDC-136360]
% Inhibition: 34.92%

O=[N+]([O-])c1cccc(Nc2cncc(-c3ccc(CO)cc3)c2)c1 [TCMDC-136670]
% Inhibition: 46.28%

CC1(C)N=C(N)N=C(N)N1OCCCCCOc1ccccc1 [TCMDC-131319]
% Inhibition: -2.033%

Cc1cc(-c2cc3nc4c(c(=O)n3[nH]2)CCCC4)c(C)o1 [TCMDC-125325]
% Inhibition: 32.39%

Cc1cc(NN=Cc2ccccc2F)c2cc(C(F)(F)F)ccc2n1 [TCMDC-142027]
% Inhibition: -61.45%

CC(=O)Nc1cccc(-c2cnc(N)c3cc(-c4ccc5c(c4)OCO5)ccc23)c1 [TCMDC-134504]
% Inhibition: 30.5%

Cc1ccc(CNC(=O)[C@H](CC(C)C)Nc2cc(C)nc(NCC3CCCCC3)n2)cc1 [TCMDC-134918]
% Inhibition: -23.99%

NC1=NC2(CCCC2)N(c2ccc(Cl)cc2)C(N)=N1 [TCMDC-137719]
% Inhibition: 0.5076%

COC(=O)C1=C(C)NC2=C(C(=O)CC(c3ccc(OC)c(OC)c3)C2)C1c1cccc(O)c1 (stereo not drawn) [TCMDC-125609]
% Inhibition: 17.77%

COC(=O)c1cccc(CNCc2cccc(-c3cccc(-c4nc5cc(C(F)(F)F)ccc5[nH]4)c3)c2)c1.O=C(O)C(F)(F)F [TCMDC-132949]
% Inhibition: 2.495%

CCC(Nc1noc(-c2c(-c3ccccc3)noc2C)n1)c1ccccc1 (centres unmarked) [TCMDC-134200]
% Inhibition: 3.321%

O=S(=O)(c1cccc2cccnc12)N1CCN(C2CCCCC2)CC1 [TCMDC-123840]
% Inhibition: 8.014%

O=C(NCCCN1CCN(c2cccc(Cl)c2)CC1)c1ccc(-c2nc3cc(Cl)c(Cl)cc3[nH]2)cc1 [TCMDC-140077]
% Inhibition: 1.638%

O=[N+]([O-])c1cccc(C(Nc2ccccn2)c2ccc3cccnc3c2O)c1 (stereo not drawn) [TCMDC-125725]
% Inhibition: 107%

CC(C)CCNC(=O)C1Cc2c([nH]c3cc(Br)ccc23)C2(CCN(Cc3ccccc3)CC2)N1 (centres unmarked) [TCMDC-141258]
% Inhibition: 102.3%

COc1cc2nc(N3CCC(CNC(=O)c4ccc(-c5ccc(C#N)cc5C)cc4)CC3)nc(N)c2cc1OC [TCMDC-138735]
% Inhibition: 105.2%

Cc1ccoc1C(=O)Nc1cccc(-c2cccc(-c3nc4c(C)cccc4[nH]3)c2)c1 [TCMDC-136836]
% Inhibition: 81.69%

COc1cc(C(C)C)ccc1N1CCN(CCCCNC(=O)c2ccc(NC(=O)c3ccc(Cl)cc3)cc2)CC1 [TCMDC-138518]
% Inhibition: -18.1%

CN1CCN(Cc2cccc(-c3ccc4c(Nc5ccc(Oc6cccnc6)cc5)ccnc4c3)c2)CC1 [TCMDC-138489]
% Inhibition: 97.22%

O=C(/C=C/c1ccc(Br)cc1)NCCCCCN1CCC(c2c[nH]c3ccccc23)CC1 [TCMDC-139199]
% Inhibition: 51.21%

CC(=O)c1ccc(-c2ccc(C(=O)NCCCCN3CCC(c4ccc5c(c4O)CCCC5)CC3)cc2)cc1 [TCMDC-138653]
% Inhibition: 60.63%

N=C(N)c1cccc(-c2cc(-c3cccc(C(=N)N)c3)on2)c1 [TCMDC-137789]
% Inhibition: 11.2%

CCNc1cc(C(=O)N[C@@H](Cc2ccccc2)[C@H](O)CNCc2cc(C#N)ccc2OC)cc(N2CCCC2=O)c1 [TCMDC-141684]
% Inhibition: 32.6%

Cc1cc(C)cc(N2C(N)=NC(N)=NC2(C)C)c1 [TCMDC-137927]
% Inhibition: 10.77%

N#C/N=C(\NCCCCCCCCN/C(=N\C#N)NCCSCc1csc(N=C(N)N)n1)NCCCSc1csc(N=C(N)N)n1 [TCMDC-139456]
% Inhibition: -7.363%

COc1cc(-c2nc(-c3ccc4c(c3)CCC4=NO)c(-c3ccncc3)[nH]2)ccc1OCCN1CCCCC1 [TCMDC-141257]
% Inhibition: 22.85%

CCCCN1C(=O)C(c2ccccc2)(c2ccccc2)N=C1N [TCMDC-142007]
% Inhibition: 12.88%

COc1ccc2nccc([C@@H](O)CN3CCC(NC(=O)c4cccc(-c5cc(C)no5)c4)CC3)c2c1 [TCMDC-141133]
% Inhibition: -80.32%

CC(C)C1C(O)=C(c2ccc3ccccc3c2)C(=O)N1Cc1cccc(F)c1 (centres unmarked) [TCMDC-141811]
% Inhibition: 28.08%

O=C(Nc1cc(C(F)(F)F)ccc1Cl)c1ccc(Cn2cc(Br)cn2)cc1 [TCMDC-124912]
% Inhibition: -0.3608%

N#Cc1cccc(NC(=O)Nc2cccc(-c3cccc(-c4nc5ccccc5[nH]4)c3)c2)c1 [TCMDC-133193]
% Inhibition: -45.89%

Cn1c(=N)cc(-c2ccc(Br)cc2)c2c(=O)[nH]c(N)nc21 [TCMDC-137743]
% Inhibition: 6.431%

COc1ccc(CN2CCN(C(=O)c3cccs3)CC2)c(O)c1 [TCMDC-139298]
% Inhibition: 16.42%

N=C(N)NCCCN(Cc1ccccc1)c1ccc(Cl)cc1 [TCMDC-131839]
% Inhibition: 47.9%

COCCNCc1cccc(-c2cccc(CNC3CCN(Cc4ccccc4)CC3)c2)c1 [TCMDC-140481]
% Inhibition: 99.88%

CCCCCCCCCc1c(C)[nH]c2ccccc2c1=O [TCMDC-137268]
% Inhibition: 51.45%

Cc1c(Cn2ncc(N3CCC(N)CC3)c(Cl)c2=O)cccc1NC(=O)Nc1ccc(-c2ccccc2)cc1 [TCMDC-141931]
% Inhibition: 109.1%
